Data taken from PubChem BioAssay (Tox21).
Records with an inconclusive call do not appear. Unmarked numbers belong to inactive results. Calls follow the shape of the dose curve; as a rule, active = well fitted cell-killing curve with a large enough effect in the repeat runs; inconclusive = weak or mixed curves, or effect the other way; inactive = no such curve, though single readings can be large or run the other way.

Experiment: qHTS assay to identify small molecule antagonists of the vitamin D receptor (VDR) signaling pathway - cell viability counter screen (AID 743225); also: nearly all actives have a fitted effect of over 50% in size
Conditions: VDR-bla HEK293T viability, CellTiter-Glo luminescence, 16 h; series mostly up to 61 µM; viability change, negative = cytotoxic: at the top concentration
From the text: U.S. Tox21 Program National Center for Advancing Translational Sciences [NCATS] NIH Chemical Genomics Center [NCGC] U.S. Environmental Protection Agency [EPA] National Institutes of Environmental Health Sciences [NIEHS] National Toxicology Program [NTP] U.S. Food and Drug Administration [FDA] Tox21 Assay Overview: The vitamin D receptor (VDR), a member of nuclear hormone receptor superfamily, plays a critical role in calcium homeostasis and bone metabolism. It is also involved in cell differentiation and growth, and thrombogenicity. To identify the compounds that inhibit VDR signaling, the VDR-UAS-bla HEK 293T cell line (Invitrogen, Carlsbad, CA, USA) containing a beta-lactamase reporter gene under the control of an upstream activator sequence (UAS) was used to screen the Tox21 10K compound library. The cytotoxicity of the Tox21 compound library against the VDR-bla cell line was tested in parallel by measuring the cell viability using CellTiter-Glo assay (Promega, Madison, WI) in the same wells.
Tox21 Assay Protocol Summary: VDR-bla cells were dispensed at 2,000 cells/5 uL of assay medium per well into black wall/clear-bottom 1536-well plates using a Multidrop Combi (Thermo Fisher Scientific, Waltham, MA) dispenser. After the assay plates were incubated at a 37C and 5% CO2 for 4 h, 23 nL of compounds dissolved in DMSO, positive controls or DMSO only was transferred to the assay plate by a Pintool station (Kalypsys, San Diego, CA), followed by addition of 1 uL of 1-alpha, 25-Dihydroxy Vitamin D3 (3 nM, final concentration in the wells) using a Bioraptr Flying Reagent Dispenser (FRD) workstation (Beckman Coulter, Indianapolis, IN). The plates were incubated at 37C and 5% CO2 for 16 h, and then 1 uL of LiveBLAzerTM B/G FRET substrate was added using a Bioraptr FRD. The plates were incubated at room temperature for 2 h and fluorescence intensity was measured by an Envision plate reader (PerkinElmer, Shelton, CT). For cell viability readout that measures cytotoxicity, 3 ul/well of CellTiter-Glo reagent was added into the assay plates using a Bioraptr FRD. After 30 min incubation at room temperature, the luminescence intensity in the plates was measured using a ViewLux plate reader (PerkinElmer).
% is scaled to controls: 0 for no effect and ±100 for the full control effect.

SMILES	viability change, negative = cytotoxic
CCCOc1ccc(S(=O)(=O)N2CCN(CC)CC2)cc1-c1nc2c(CC)n(Cc3ccccn3)nc2c(=O)[nH]1	-0.0069%
CC(=O)OCC(=O)[C@@]12OC(C)(C)O[C@@H]1C[C@H]1[C@@H]3C[C@H](F)C4=CC(=O)C=C[C@]4(C)[C@@]3(F)[C@@H](O)C[C@@]12C	12.9%
O=C(CCCCCCC(=O)Nc1ccccc1)NO	-28%
CN1C(=O)CC(C)(c2ccccc2)C1=O (stereo not given)	12.1%
Cc1cc(O)c(C(C)C)cc1Cl	8.56%
CC(C)CCCCCCOC(=O)CCCCC(=O)OCCCCCCC(C)C	5.17%
CC(C)C(OC(=O)c1ccccc1)C(C)(C)COC(=O)c1ccccc1 (stereo not given)	-8.84%
C[C@]12CCC(=O)C=C1C=C[C@@H]1[C@@H]2CC[C@@]2(C)[C@H]1CC[C@@]21CCC(=O)O1	-9.96%
O=S1OCCO1	17.3% [at 78.8 µM]
CCCc1c(OCCCOc2ccc(OCC(=O)O)cc2)ccc(C(C)=O)c1O	-9.34%
Fc1c(F)c(F)c(Br)c(F)c1F	-14.9%
ON(Cc1ccccc1)Cc1ccccc1	13.2%
CCCCCCCCSCCO	-8.67%
COc1cc2c(cc1OC)-c1cc(=Nc3c(C)cc(C)cc3C)n(C)c(=O)n1CC2	8.71%
CC(C)(C)C(=O)C(Oc1ccc(Cl)cc1)n1ccnc1 (stereo not given)	1.35%
N#C[C@@H]1C[C@@H]2C[C@@H]2N1C(=O)[C@@H](N)C12CC3CC(CC(O)(C3)C1)C2	-1.46%
Cc1nccn1-c1ccc(Sc2cccc(C3(C(N)=O)CCOCC3)c2)cc1	-1.75%
OCC1CC=CCC1 (stereo not given)	-1.74%
CCCCCCCCCCCCCCC[C@H](O)[C@@H](N)CO	0.798%
Cc1ccccc1N1C(=O)c2cc(S(N)(=O)=O)c(Cl)cc2NC1C (stereo not given)	0.768%

SMILES	viability change, negative = cytotoxic
O=C(O)Cc1ccc(-c2ccccc2)cc1	5.03%
O=C(O)c1snc(Cl)c1Cl	16.9%
NC(=O)Nc1ccc(Cl)c(Cl)c1	-1.94%
[O]=[Bi]	-2.19% [at 6.95 µM]
O=C(c1ccc(O)cc1)c1ccc(Cl)cc1	2.94% [at 78.8 µM]
CCOC(=O)N1CCC(n2c(=O)[nH]c3cc(Cl)ccc32)CC1	0.264%
C1COCO1	3.55%
CC(CCO)CCc1ccccc1 (stereo not given)	1.28%
CCCCN(CCCC)CCCOC(=O)c1ccc(N)cc1	-21.5%
COC(=O)c1cc(Cl)ccc1NS(=O)(=O)C(F)(F)F	2.54%
CC1(C)C(=O)N(Br)C(=O)N1Cl	0.701%
CN1CCN(c2c(F)cc3c(=O)c(C(=O)O)cn4c3c2OCN4C)CC1	5.64% [at 28.5 µM]
CCCCC1C(=O)N(c2ccccc2)N(c2ccc(O)cc2)C1=O (stereo not given)	-3.29%
CCCOCCOCCO	-13.1%
CC1CC(=O)NN=C1c1ccc(NCC(C)(C)NCC(O)COc2cc(Cl)ccc2C#N)cc1 (stereo not given)	-6.85%
CCC(C)(C)C1CCC(O)CC1 (stereo not given)	3.32%
c1cnc2c(n1)CCCC2	-2.19%
CC(=O)Nc1ccc(N)cc1	6.51% [at 78.8 µM]
CO[Si](C)(OC)OC	-20.1%
CCc1cccc(N(C)C(N)=Nc2cccc3ccccc23)c1	-12.3%
